# Assay outcomes: PubChem BioAssay, National Center for Advancing Translational Sciences (NCATS)
# Shown is part of a subset that was picked to be rich in hits.
# CHX counter: counter-screen hit for Shiga toxin inhibitors, cycloheximide; cell reporter, cycloheximide protein synthesis inhibition counterscreen; max response, %; 300,000 compounds, 12% hits; AID 2314; in the data active means max response mostly above about 13%, no sharp cut-off; inactive means mostly below about 14%; further: read at 38.3 µM for the half of the compounds with a filed dose; 0% is about no effect
# LmPK inhibitor: inhibitors of Leishmania mexicana pyruvate kinase. purified LmPK, Kinase-Glo ATP luminescence, 1 h. 290,000 compounds, 0.37% hits. AID 1721. Potency, µM (titrated, usually from 57.5 µM), for inactives: at the highest dose activity change, negative = inhibition, hits mostly inhibitors; further: potency means the concentration at half of the fitted maximal effect; on the % scale 0 is the no-effect control and ±100 the full control effect
#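 0.1 nM LmPK, 0.5 mM PEP, 0.1 mM ADP; 50 mM imidazole pH 7.2, 7 mM MgCl2, 50 mM KCl; 1 h RT. Kinase-Glo luminescence readout, normalized to no-enzyme (full inhibition) and uninhibited wells.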
# FBPA Giardia inh: inhibitors of Giardia lamblia fructose-1,6-bisphosphate aldolase. A8B2U2. purified Giardia FBPA. Potency, µM (series often up to 59.6 µM), for inactives: at the highest dose activity, negative = inhibition, usual class: inhibitors. 290,000 compounds, 0.71% hits; further: potency means the concentration at half of the fitted maximal effect; on the % scale 0 is the no-effect control and ±100 the full control effect; nearly all actives have a fitted effect of over 55% in size
# Target sequence (A8B2U2 whole entry, looked up): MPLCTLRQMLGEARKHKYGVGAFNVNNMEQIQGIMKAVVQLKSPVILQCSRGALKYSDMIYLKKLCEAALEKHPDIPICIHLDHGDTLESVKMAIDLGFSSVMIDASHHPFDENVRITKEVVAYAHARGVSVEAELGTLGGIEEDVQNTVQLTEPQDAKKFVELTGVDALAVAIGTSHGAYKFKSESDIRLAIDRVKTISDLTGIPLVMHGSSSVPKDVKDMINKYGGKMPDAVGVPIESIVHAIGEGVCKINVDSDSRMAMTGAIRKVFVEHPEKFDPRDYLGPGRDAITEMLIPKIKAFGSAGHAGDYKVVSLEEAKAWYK
#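 40 nM FBPA preincubated 10 min at RT with compound (up to 57.5 uM final), then substrate plus GAPDH/TPI/NAD/arsenate coupling and diaphorase/resazurin added. Fluorescence read after 20 min at RT, 525/598 nm.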
# RE007 growth inh: less growth of the S. pombe RE007 Vpr strain. AID 651644. Potency, µM (highest dose often 92.2 µM), for inactives: at the highest dose activity change, negative = less growth, usual class: inhibitors. S. pombe RE007 Vpr strain, BacTiter-Glo ATP luminescence, 24 h. 360,000 compounds, 0.21% hits; active means well fitted falling curve with a large enough effect; inconclusive means small, poorly fitted or top-dose-only effect; inactive means no such curve, though single readings can be large or run the other way; further: potency means the concentration at half of the fitted maximal effect; on the % scale 0 is the no-effect control and ±100 the full control effect; nearly all actives have a fitted effect of over 50% in size
#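 Fission yeast strain RE007, carrying one chromosomally integrated HIV-1 vpr copy, was seeded at OD 0.01 in PMG+AL medium with 23 nL pinned compound. After 24 h at 30 °C and 99% humidity, viability was read by BacTiter-Glo luminescence.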
# Shiga inhibitor: inhibitors of Shiga toxin in Vero cells; Vero cells, Shiga toxin protein synthesis inhibition reporter; inhibition, % at 38.7 µM; 290,000 compounds, 9.2% hits; AID 2315; in the data active means inhibition mostly above about 28%, no sharp cut-off; inactive means mostly below about 43%; further: 0% is about no effect
# Tb PYK inh: inhibitors of Trypanosoma brucei pyruvate kinase; TbPYK enzyme, Kinase-Glo Plus ATP luminescence, 45 min; Potency, µM (titrated, usually from 76.8 µM), for inactives: at the top dose activity, negative = inhibition, hits mostly inhibitors; 410,000 compounds, 0.12% hits; Q57TT1; further: potency means the concentration at half of the fitted maximal effect; on the % scale 0 is the no-effect control and ±100 the full control effect; nearly all actives have a fitted effect of over 50% in size
#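 Screened from lowest to highest concentration, compounds were pinned into TbPYK/substrate mixtures, and ADP (130 uM final) was added. Plates sat at room temperature for 45 min prior to Kinase-Glo Plus detection by luminescence.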
# The depositor's hits bear a star; ? = inconclusive; / = no result shown; + = active, no number; [ ] = remark or other dose. Unless noted, the call rests on the fitted dose curve; in most records, active means well fitted curve in the direction sought with a large enough effect; inconclusive means small, poorly fitted or top-dose-only effect, or another doubt; inactive means no such curve, though single readings can be large; an effect the other way counts as inactive or inconclusive.
SMILES,CHX counter,LmPK inhibitor,FBPA Giardia inh,RE007 growth inh,Shiga inhibitor,Tb PYK inh
CCN(CC)C(=O)CSc1nnnn1-c1ccc(F)c(Cl)c1,4.4,2.1%,3.7%,11.8%,-3.7,2.1%
CCOc1ccc(-c2noc(-c3cccnc3)n2)cc1OC,15.0*,-8.2%,8.1%,-6.8%,27.1,-1.3%
Cc1ccc(Cn2ccc(NC(=O)c3cc(-c4ccc(Cl)c(Cl)c4)on3)n2)cc1,/,/,/,/,/,2.6%
CCOc1ccc(C(=O)Nc2ccc(NC(=O)c3ccccc3)cc2)cc1Br,-0.9,1.7%,-3.2%,-3.8%,-1.0,4.7%
COc1ccc(C(=O)c2ccc(Cl)cc2)cc1,26.1,-1.4%,3.3%,-12.1%,74.8,2.1%
COc1ccc(C(=O)NCc2cc3ccccc3n2C)cc1,28.9*,0.8%,6.3%,-6.8%,/,-1.6%
Cc1occc1C(=O)N/N=C/c1ccc(Br)s1,42.3*,25.1µM*,-3.4%,?,63.0*,-0.8%
C=CCc1cccc(/C=N/NC(=O)CN2CCN(Cc3ccccc3)CC2)c1O,-6.5,/,12.7%,/,-6.3,/
O=C(O)c1ccc(-c2nc3ccccc3s2)o1,45.4*,-17.9%,13.0%,-4.3%,78.0*,-0.8%
O=C(Nc1ccccc1C(=O)Nc1ccccn1)c1ccc([N+](=O)[O-])cc1,-3.3,-2.1%,0.4%,-20.3%,11.3,-2.0%
Clc1ccc(-c2ccn[nH]2)cc1,53.3*,4.4%[11.5 µM],9.0%,-26.2%,147.0*,2.9%
CC(=O)N1CCc2cc(NC(=O)c3ccc(C)cc3)ccc21,33.7*,-6.0%,-8.7%,-0.2%,46.7*,1.1%
CCOC(=O)c1ccc(NC(=O)c2nn(C)c3c2COc2ccccc2-3)cc1,/,/,/,/,/,-3.5%
O=C(CSc1nc2ccccc2o1)NCc1ccc2c(c1)OCO2,14.5*,1.2%,-9.2%,-6.3%,27.3*,-12.4%
Nc1n[nH]c(N)c1N=Nc1ccc(Cl)cc1Cl,51.7*,3.0%,-4.2%,3.1%,38.1*,2.0%
COc1ccc(/C=N/N=C/c2ccc(OC)cc2)cc1,24.6*,0.1%,12.9%,6.0%,45.9,-6.1%
Cc1ccc(-c2csc(N=C(N)N)n2)cc1,28.1*,0.2%,1.9%,2.3%,63.5*,5.0%
CC(C)c1ccc(NC(=O)Nc2nc(CN)cs2)cc1,/,/,/,31.6%,/,4.7%
Cc1c(C)c2c(OCC(=O)N3CCC(C(=O)O)CC3)cc3c(c2oc1=O)CCC(C)(C)O3,-2.8,-0.8%,-1.3%,-12.8%,-2.4,4.0%
Cc1cccc(N(C(=O)Cn2nnc(-c3ccccc3F)n2)C(C(=O)NC(C)(C)C)c2ccncc2)c1 (centres undefined),-1.8,0.5%,2.9%,-3.8%,-8.2,0.7%
CCOc1ccc(/C=N/NC(=O)c2cc(-c3ccco3)nc3ccccc23)cc1,47.4*,3.3%,1.8%,7.7%,103.2*,-2.8%
O=[N+]([O-])c1ccc(-c2cnc(SCc3ccccc3Cl)[nH]2)cc1,28.0*,-2.3%,0.7%,-9.4%,57.9*,-37.2%
CCOC(=O)C1=C(C)Nc2ccc(C)cc2S1,-1.6,3.6%,-20.5%,-1.6%,7.8,-15.1%
O=C(O)CC(CC(=O)Nc1nncs1)c1ccccc1 (centres undefined),-4.9,-5.3%,-1.3%,?,-18.7,5.9%
NC(=O)NNC1=Nc2cccc3cccc1c23,11.2,2.8%,-9.5%,0.8%,56.3,0.5%
SMILES,CHX counter,LmPK inhibitor,FBPA Giardia inh,RE007 growth inh,Shiga inhibitor,Tb PYK inh
CCCn1nnc(NC(=O)COc2ccccc2Cl)n1,24.3*,3.0%,-0.9%,2.9%,61.9*,-0.2%
O=C(/C=C/c1ccco1)Nc1nc(-c2ccccc2)cs1,86.3*,-3.4%,-10.2%,-24.5%,118.4*,-0.5%
CC(Sc1nc2ccccc2s1)C(=O)NCc1ccc2c(c1)OCO2 (centres undefined),20.2*,-1.3%,-1.5%,-2.2%,+,-8.9%
NC(N)=NS(=O)(=O)c1ccc(N/C=C\C(=O)c2ccncc2)cc1,1.5,4.3%,-9.1%,32.9%,14.4,7.4%
c1csc(-c2nc(N3CCCCC3)no2)c1,37.3*,-15.6%,6.9%,?,82.4*,-5.2%
Cc1ccc(NC(=O)C2CCCN2S(=O)(=O)c2cccc3cccnc23)cc1 (centres undefined),/,/,/,/,/,-3.7%
Cc1cccc(C)c1Nc1nc2ccccc2o1,-3.7,1.1%,0.4%,14.0%,-4.2,-0.3%
CC(=O)c1ccc(N=c2scc(C)n2C(C)C)cc1,40.1*,8.5%,-1.0%,6.7%,56.7,-1.8%
CC(C)Oc1ccc(CNC(=O)c2ccc(CS(=O)c3cccc(Cl)c3)o2)cc1 (centres undefined),/,/,/,/,/,-0.3%
CCOC(=O)c1sc(NC(=O)c2ccc3ncsc3c2)nc1C,25.1*,2.2%,4.7%,-4.5%,72.5*,-0.9%
COc1ccc(OCCCC(=O)Nc2nc(C)c(C(C)=O)s2)cc1,-2.4,0.5%,1.6%,6.8%,23.9,5.7%
O=C(Nc1ccccc1C(=O)O)c1ccc(Br)o1,21.3*,-17.5%,-7.8%,-5.8%,38.5*,12.5%
Cc1ccc(N=C2C(=O)Nc3ccc(Br)cc32)cc1,6.2,-3.6%,-14.4%,-12.7%,2.9,3.0%
Fc1cccc(Cc2c(-c3ccco3)nc3ccc(Cl)cn23)c1,/,/,/,-8.2%,/,?
Cc1cc2ccccc2c(=O)n1CC(=O)Nc1ccc2c(c1)OCCO2,-2.4,1.2%,-6.4%,/,-8.7,-0.6%
O=C(COc1cc2oc(=O)c3c(c2cc1Cl)CCC3)Nc1cccnc1,27.6*,-0.2%,-4.4%,-14.1%,21.2,-9.9%
O=C(O)c1cccc(NC(=S)NC(=O)c2ccc(-c3ccccc3)cc2)c1,46.4*,0.4%,0.1%,66.9%,143.0*,5.8%
O=C(NC(=S)Nc1cccc([N+](=O)[O-])c1)c1ccccc1,35.9*,-3.2%,?,-12.3%,78.5*,-7.3%
O=C(C=Cc1ccccc1)N1CCCCC1,/,/,/,1.5%,/,0.0%
c1coc(-c2nc3n(n2)C2(CCCCC2)[C@@H]2CCCC[C@@H]2N3)c1,/,/,/,/,/,4.2%
O=C(C[n+]1ccc(Cc2ccccc2)cc1)Nc1ccccc1,25.3,3.1%,-3.3%,2.5%,39.4*,2.1%
CCN(CC)c1ccc(CNCc2cccs2)cc1,19.6*,-0.9%,-16.2%,-3.1%,59.0,1.0%
